Source: the supplement of paper PMC6555819

Experiments:
Assay in all cases: PBM binding z-score (relative to random genomic background probes); higher = stronger binding; sequences stand for … in GC…GCGATTGACAGCGTAGAATGAAGG
[1] = test system: FXR:RXRa (NR concentration 270 nM, RXRa partner concentration 90 nM)
Summary of the method: (§1)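 Custom Agilent 4×180K protein-binding microarrays carried double-stranded probes, each with a 34-nt variable region. These regions held direct-repeat seeds, single-nucleotide variants, half-site ablations and random human genomic background sequences. Ligand-free nuclear receptor dimers were incubated on the arrays for 1 h, antibodies against each partner (one per run) detected binding, and scanned fluorescence was regression-normalized. Binding z-scores take the random background probes as reference.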

[2] = test system: LXRa:RXRa (NR concentration 270 nM, RXRa partner concentration 90 nM)
Summary of the method: as §1

[3] = test system: LXRa homodimer (NR concentration 270 nM)
Summary of the method: as §1

[4] = test system: LXRb:RXRa (NR concentration 270 nM, RXRa partner concentration 90 nM)
Summary of the method: as §1

[5] = test system: LXRb homodimer (NR concentration 270 nM)
Summary of the method: as §1

[6] = test system: PPARa:RXRa (NR concentration 270 nM, RXRa partner concentration 90 nM)
Summary of the method: as §1

[7] = test system: PPARg:RXRa (NR concentration 180 nM, RXRa partner concentration 90 nM)
Summary of the method: as §1

[8] = test system: PPARg:RXRa 270nM:90nM, anti-RXR (NR concentration 270 nM, RXRa partner concentration 90 nM)
Summary of the method: as §1

[9] = test system: PPARg:RXRa 30nM:10nM, anti-RXR (NR concentration 30 nM, RXRa partner concentration 10 nM)
Summary of the method: as §1

[10] = test system: PPARg:RXRa 90nM:30nM, anti-RXR (NR concentration 90 nM, RXRa partner concentration 30 nM)
Summary of the method: as §1

[11] = test system: PPARg:RXRa DBDmut IVT, anti-RXR (DBD mutation: RXRa K156A/R161A, NR concentration 270 nM, RXRa partner concentration 90 nM)
Summary of the method: as §1

[12] = test system: PPARg:RXRa IVT, anti-PPARg (NR concentration 270 nM, RXRa partner concentration 90 nM)
Summary of the method: as §1

[13] = test system: PPARg DBDmut:RXRa IVT, anti-PPARg (DBD mutation: PPARg1 K132A/R137A, NR concentration 270 nM, RXRa partner concentration 90 nM)
Summary of the method: as §1

[14] = test system: PPARg DBDmut IVT, anti-PPARg (DBD mutation: PPARg1 K132A/R137A, NR concentration 270 nM)
Summary of the method: as §1

[15] = test system: PPARg homodimer (NR concentration 180 nM)
Summary of the method: as §1

[16] = test system: PXR:RXRa (NR concentration 270 nM, RXRa partner concentration 90 nM)
Summary of the method: as §1

[17] = test system: PXR homodimer (NR concentration 270 nM)
Summary of the method: as §1

[18] = test system: RARa:RXR (NR concentration 270 nM, RXRa partner concentration 90 nM)
Summary of the method: as §1

[19] = test system: RARa homodimer (NR concentration 270 nM)
Summary of the method: as §1

[20] = test system: RARb:RXRa (NR concentration 270 nM, RXRa partner concentration 90 nM)
Summary of the method: as §1

| Sequence | PBM binding z-score [1] | PBM binding z-score [2] | PBM binding z-score [3] | PBM binding z-score [4] | PBM binding z-score [5] | PBM binding z-score [6] | PBM binding z-score [7] | PBM binding z-score [8] | PBM binding z-score [9] | PBM binding z-score [10] | PBM binding z-score [11] | PBM binding z-score [12] | PBM binding z-score [13] | PBM binding z-score [14] | PBM binding z-score [15] | PBM binding z-score [16] | PBM binding z-score [17] | PBM binding z-score [18] | PBM binding z-score [19] | PBM binding z-score [20] |
| --- | --- | --- | --- | --- | --- | --- | --- | --- | --- | --- | --- | --- | --- | --- | --- | --- | --- | --- | --- | --- |
| TCATATAGATAAAGGTGAAAGTCGAACGATATGA | 0.837 | 1.1 | 0.162 | 1.26 | 0.134 | 2.57 | 2.33 | 3.51 | 4.36 | 4.09 | 2.13 | 1.9 | 1.06 | 1.29 | 1.18 | 0.893 | -0.0494 | 1.43 | 0.832 | 1.61 |
| ATCTCTAGGTAAAGATCAGTGAAAGATCGATAGA | 0.248 | 0.153 | 0.0101 | 0.0437 | 0.463 | 0.624 | 1.04 | 1.14 | 0.487 | 0.992 | 1.79 | 1.45 | 0.659 | 1.08 | 0.78 | -0.0968 | 0.169 | 0.174 | 0.687 | 0.0569 |
| ACTATTAGTTGACTTAGGGGAACCGATACGACGC | 0.255 | 0.123 | 0.277 | 0.421 | 1.27 | 0.0304 | 0.951 | 0.244 | 0.351 | 0.326 | 1.27 | 0.41 | 1.51 | 1.41 | 0.783 | 0.271 | 0.621 | 0.648 | 1.36 | 0.217 |
| AGAATGAGGTTATTGAGATCAGGGAATTGCGGTC | 2.32 | 1.71 | 0.125 | 1.34 | -0.146 | 2.79 | 1.67 | 2.07 | 0.258 | 1.31 | 3.5 | 2.93 | 0.606 | 0.563 | 0.709 | 1.57 | 0.864 | 1.84 | 0.342 | 1.63 |
| CGTCCAGGGTCATAGGAGGTCAGTGAAGACAGAT | 7.36 | 7.25 | 2.83 | 6.26 | 0.185 | 5.85 | 5.65 | 5.78 | 2.38 | 4.63 | 1.75 | 3.92 | 0.473 | -0.113 | 4.96 | 6.84 | 2.73 | 6.61 | 2.39 | 4.79 |
| CCTAGTTGGTCAAGGTTACACACGCTATAGGTAC | 1.22 | 1.09 | 0.67 | 1.4 | 0.618 | 1.79 | 1.82 | 2.2 | 0.763 | 1.81 | 1.65 | 2.24 | 1.11 | 1.66 | 2.04 | 1.19 | 1.09 | 1.6 | 1.63 | 1.99 |
| CGAACGAGGGCATGAGTTGATAACAAATGCCGAT | 0.424 | 0.218 | -0.205 | 0.254 | -0.653 | 1.44 | 1.53 | 1.35 | 0.389 | 0.841 | 2.8 | 1.8 | 0.105 | -0.206 | 0.149 | 0.497 | 0.164 | 0.612 | -0.168 | 1.83 |
